Assay results reported in PubChem BioAssay (NCATS).
Values joined by “and” are separate entries in the source; they are usually repeats but may differ in a detail not shown here. Equal values may be shown once. Results filed as inconclusive are left out. Active and inactive are the calls of the source. Unless noted, calls come from the whole dose curve; as a rule, active = well fitted curve in the direction sought with a large enough effect; inconclusive = small, poorly fitted or top-dose-only effect, or another doubt; inactive = no such curve, though single readings can be large; an effect the other way counts as inactive or inconclusive.

What was measured:
[1] = qHTS assay for environmental chemicals that activate the Aryl hydrocarbon Receptor (AhR) signaling pathway (AID 651777); details: 1A2-DRE human hepatoma cells, luciferase, 24 h; stronger effect = higher value; note: % of control where 0% means no effect; nearly all actives have a fitted effect of over 15% in size
Procedure, shortened: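 Quantitative HTS in stably transfected human liver-derived cells whose luciferase gene sits downstream of the CYP1A2 promoter and dioxin response element. After 24 hr exposure at 37 C, One-Glo luminescence was measured.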

[2] = target: Peroxisome proliferator-activated receptor alpha (Homo sapiens) (UniProt Q07869); test: qHTS assay for small molecule agonists of the peroxisome proliferator-activated receptor alpha (PPARalpha) signaling pathway (AID 651778); details: PathHunter PPARalpha complementation, chemiluminescence, 6 h; stronger effect = higher value; note: % of control where 0% means no effect
Sequence of Peroxisome proliferator-activated receptor alpha (Homo sapiens) (Q07869 whole entry, looked up): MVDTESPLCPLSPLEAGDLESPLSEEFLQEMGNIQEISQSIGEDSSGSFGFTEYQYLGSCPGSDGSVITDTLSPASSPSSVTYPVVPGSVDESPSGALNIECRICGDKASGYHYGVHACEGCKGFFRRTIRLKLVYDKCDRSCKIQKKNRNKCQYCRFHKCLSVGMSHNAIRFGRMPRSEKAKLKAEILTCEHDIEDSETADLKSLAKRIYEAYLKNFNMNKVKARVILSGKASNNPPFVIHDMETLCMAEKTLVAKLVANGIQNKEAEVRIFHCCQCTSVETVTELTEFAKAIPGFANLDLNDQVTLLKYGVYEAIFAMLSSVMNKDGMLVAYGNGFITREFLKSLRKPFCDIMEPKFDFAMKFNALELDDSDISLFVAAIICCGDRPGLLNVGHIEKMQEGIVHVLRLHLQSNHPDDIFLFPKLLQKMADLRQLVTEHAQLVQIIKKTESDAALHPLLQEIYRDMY
Procedure, shortened: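 Chemiluminescence from complemented enzyme reported PPARalpha activation in cells after 6 hr of compound treatment at 37 C. The detection reagent was incubated for 60 min at room temperature, and compounds were scored as agonists.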

[3] = target: Arylsulfatase A (Homo sapiens) (UniProt P15289); test: qHTS screen for enhancers of Arylsulfatase A (ASA1): LOPAC Validation Assay (AID 720538); details: ASA enzyme activity, LOPAC qHTS enhancer assay; series mostly up to 57.5 µM; note: 0% is about no effect
Sequence of Arylsulfatase A (Homo sapiens) (P15289 whole entry, looked up): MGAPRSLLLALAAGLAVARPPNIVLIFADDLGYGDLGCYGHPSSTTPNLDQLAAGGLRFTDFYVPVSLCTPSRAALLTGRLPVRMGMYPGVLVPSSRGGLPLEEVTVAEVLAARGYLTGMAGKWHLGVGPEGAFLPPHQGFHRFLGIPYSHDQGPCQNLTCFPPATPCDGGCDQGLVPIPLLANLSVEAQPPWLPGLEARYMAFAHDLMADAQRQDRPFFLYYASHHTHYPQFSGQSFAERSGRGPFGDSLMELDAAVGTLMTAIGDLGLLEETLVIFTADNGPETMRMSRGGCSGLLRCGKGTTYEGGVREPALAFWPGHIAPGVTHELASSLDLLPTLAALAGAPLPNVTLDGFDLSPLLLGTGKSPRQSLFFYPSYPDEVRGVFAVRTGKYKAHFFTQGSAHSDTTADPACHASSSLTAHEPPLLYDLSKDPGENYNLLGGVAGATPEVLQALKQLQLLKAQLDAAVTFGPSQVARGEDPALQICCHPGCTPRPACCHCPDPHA
Procedure, shortened: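 Cell-based enhancement test: residual ASA activity in SV40-transformed I179S patient fibroblasts is measured by pNCS turnover (0.5mM final, 14h, room temperature) following 48h compound incubation; higher fluorescence indicates activation.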

[4] = qHTS for compounds that reverse cellular toxicity of Amyloid beta (A-beta) peptide in yeast: LOPAC Validation Assay (AID 720559); details: yeast expressing A-beta; series mostly up to 46.1 µM;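 note: plate controls were DMSO for no effect and equimolar ferric chloride plus clioquinol rescue for full effect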
Procedure, shortened: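 Here, A-beta-toxic yeast grow with test compounds at 30 C for 48 hr before optical density at 600 nm is recorded; data are normalized against DMSO and the FeCl3-clioquinol control.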

[5] = qHTS for Activators of Parkin Expression: LOPAC Validation Assay (NLuc Reporter) (AID 720572;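 note: 0% = DMSO and 100% = positive control compound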); details: Parkin promoter NanoLuc reporter cells, luminescence; series mostly up to 46.1 µM
Procedure, shortened: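 Parkin promoter-driven FLuc/NLuc neuronal reporter cells; 24 h plating, 7-pt dose response, 24 h at 37 C/5% CO2; FLuc then NanoLuc reagent, 10 min each, luminescence; DMSO/positive control normalized.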

[6] = qHTS for Activators of Parkin Expression: LOPAC Validation Assay (FLuc Reporter) (AID 720573;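 note: 0% = DMSO and 100% = positive control compounds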); details: Cell line, PRKN promoter firefly luciferase reporter, vehicle wells = 0, positive control = 100%; series mostly up to 46.1 µM
Procedure, shortened: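 Readout is FLuc luminescence from neuronal reporter cells (Parkin promoter, FLuc plus NLuc) after 24 h compound exposure in dose response. Values normalized to neutral DMSO and positive-control compounds.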

[7] = qHTS assay for small molecule agonists of the antioxidant response element (ARE) signaling pathway measured by Nrf2-dependant transcriptional activity (AID 720636; active = well fitted curve in the direction sought with a large enough effect in the repeat runs; an effect the other way counts as inactive or inconclusive; note: % of control where 0% means no effect); details: ARE-luc HepG2, Nrf2 luciferase reporter, 16 h; series mostly up to 92.4 µM
Procedure, shortened: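 Quantitative HTS format in HepG2 cells stably expressing an ARE-luciferase reporter; 16 hr compound treatment at 37 C, luciferase signal detected with ONE-Glo.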

[8] = qHTS assay for small molecule agonists of the antioxidant response element (ARE) signaling pathway measured by Nrf2-dependant transcriptional activity - cell viability counter screen (AID 720653; active = well fitted curve in the direction sought with a large enough effect in the repeat runs; an effect the other way counts as inactive or inconclusive; note: % is set by controls: 0 for no effect and ±100 for the full control effect); details: ARE-bla HepG2 viability, CellTiter-Glo ATP luminescence, 16 h; max response: stronger effect = lower value
Procedure, shortened: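 Cytotoxicity counter screen: intracellular ATP quantified by CellTiter-Glo luminescence in the same ARE-bla HepG2 plates, after 16 h compound exposure and a 2 h beta-lactamase substrate step.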

[9] = target: T1, Hexokinase-4 (Homo sapiens) + Glucokinase regulatory protein (Homo sapiens) (UniProt P35557+Q14397); test: qHTS assay for inhibitors of recombinant human GCK-GKRP interaction: Diaphorase-coupled assay (AID 743205); details: G6PDH/diaphorase resorufin fluorescence; series mostly up to 57.5 µM
T1 sequence (P35557 whole entry, looked up): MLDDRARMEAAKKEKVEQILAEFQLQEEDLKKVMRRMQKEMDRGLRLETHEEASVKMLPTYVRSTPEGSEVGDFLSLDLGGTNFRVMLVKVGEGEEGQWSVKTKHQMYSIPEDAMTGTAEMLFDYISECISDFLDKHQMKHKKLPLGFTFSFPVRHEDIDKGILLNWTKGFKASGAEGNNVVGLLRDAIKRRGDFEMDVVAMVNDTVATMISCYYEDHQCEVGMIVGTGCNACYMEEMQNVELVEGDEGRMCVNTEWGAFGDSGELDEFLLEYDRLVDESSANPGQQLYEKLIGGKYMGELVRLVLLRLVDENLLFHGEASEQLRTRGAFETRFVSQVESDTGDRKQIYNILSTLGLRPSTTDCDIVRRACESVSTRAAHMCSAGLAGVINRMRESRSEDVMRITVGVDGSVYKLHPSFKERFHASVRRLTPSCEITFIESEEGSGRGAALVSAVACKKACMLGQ
T1 sequence (Q14397 whole entry, looked up): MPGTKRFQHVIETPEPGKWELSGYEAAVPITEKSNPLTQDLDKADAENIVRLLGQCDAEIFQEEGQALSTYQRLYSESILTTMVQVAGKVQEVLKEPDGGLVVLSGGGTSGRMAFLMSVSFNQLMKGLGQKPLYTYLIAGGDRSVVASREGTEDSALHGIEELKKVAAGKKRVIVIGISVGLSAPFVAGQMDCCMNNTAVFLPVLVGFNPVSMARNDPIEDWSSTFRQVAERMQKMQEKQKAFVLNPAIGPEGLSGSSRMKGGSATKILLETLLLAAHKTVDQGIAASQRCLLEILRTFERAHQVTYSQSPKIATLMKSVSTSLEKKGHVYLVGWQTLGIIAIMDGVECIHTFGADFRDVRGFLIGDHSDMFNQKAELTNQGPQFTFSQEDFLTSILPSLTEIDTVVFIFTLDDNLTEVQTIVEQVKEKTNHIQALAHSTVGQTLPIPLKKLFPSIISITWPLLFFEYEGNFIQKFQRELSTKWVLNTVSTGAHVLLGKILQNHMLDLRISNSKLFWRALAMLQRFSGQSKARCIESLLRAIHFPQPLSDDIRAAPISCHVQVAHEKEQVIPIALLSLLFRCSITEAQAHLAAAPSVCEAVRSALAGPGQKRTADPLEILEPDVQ
Procedure, shortened: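 Signal derives from resorufin generated by diaphorase, linked to GCK turnover of glucose (5 mM) and ATP (0.4 mM). Enzyme complex was added after a 20-minute compound preincubation and monitored for 30 minutes.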

[10] = target: T1, Hexokinase-4 (Homo sapiens) + Glucokinase regulatory protein (Homo sapiens); test: qHTS assay for inhibitors of recombinant human GCK-GKRP interaction: ADP-Glo assay (AID 743206); details: ADP-Glo luminescence, 60 min, 0% = vehicle-only wells with enzyme present; series mostly up to 76.9 µM;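 note: plate controls were DMSO plus enzyme for no effect and no enzyme for full effect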
Procedure, shortened: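 GST-GCK and FLAG-GKRP (15 nM each in the dispensed mix, with 2 uM S6P) react with 0.4 mM ATP and 5 mM glucose (final) in Hepes pH 7.6 for 60 min at room temperature. ADP is measured by ADP-Glo luminescence.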

[11] = target: T1, Hexokinase-4 (Homo sapiens) + Glucokinase regulatory protein (Homo sapiens); test: qHTS assay for inhibitors of recombinant human GCK-GKRP interaction: HTRF assay (AID 743207); details: recombinant GCK-GKRP HTRF binding, 60 min, with sorbitol-6-phosphate; series mostly up to 57.5 µM;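 note: 0% = DMSO with GCK present and -100% = DMSO wells lacking GCK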
Procedure, shortened: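 Titration screening format: recombinant GST-GCK and FLAG-GKRP at 5 nM, S6P at 2 uM, labelled anti-tag antibodies, 60 min at RT, dual-wavelength HTRF readout.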

[12] = qHTS assay to identify small molecules that stimulate interleukin-8 (IL-8) secretion (AID 651758; active = well fitted activation curve with a large enough effect in the signal ratio; the % refers to the signal ratio; note: 0% is about no effect); details: HTRF ratio (665/615); series mostly up to 92.2 µM
Procedure, shortened: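 Secreted IL-8 measured by TR-FRET sandwich (cryptate and XL665 antibodies) from THP-1 cells exposed to compound overnight (16 hrs, 37 C).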

[13] = qHTS assay for small molecule antagonists of the retinoid-related orphan receptor gamma (ROR-gamma) signaling pathway - cell viability counter screen (AID 720652; active = well fitted curve in the direction sought with a large enough effect in the repeat runs; an effect the other way counts as inactive or inconclusive;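 note: compound exposure lasted 16 hr before ATP read; % is set by controls: 0 for no effect and ±100 for the full control effect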); details: RORgamma reporter cell line viability counter screen; series mostly up to 92.2 µM
Procedure, shortened: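 Luminescence from CellTiter-Glo after 30 min at room temperature reported cellular ATP as the cytotoxicity measure. Cells were the CHO reporter line with doxycycline-induced ROR-gamma expression, exposed to compound for 16 hr at 37 C.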

[14] = qHTS Assay for Identifying Gametocytocidal Compounds (AID 743244);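 note: % is set by controls: 0 for no effect and ±100 for the full control effect; actives lower the fluorescent signal which means gametocytes are killed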; details: P. falciparum 3D7 stage III-V gametocytes, alamarBlue, 72 h; max response: stronger effect = lower value
Procedure, shortened: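 Stage III–V gametocytes of P. falciparum 3D7 were seeded at 20,000 cells/well onto pre-dispensed compounds. After 72 h, 37 °C, 5% CO2, alamarBlue was added for another 24 h.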

[15] = target: Nuclear receptor ROR-gamma (Homo sapiens) (UniProt P51449); test: qHTS assay for small molecule antagonists of the retinoid-related orphan receptor gamma (ROR-gamma) signaling pathway (AID 651802); details: ROR-gamma antagonist cell reporter assay; series mostly up to 92.2 µM;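 note: luciferase reporter luminescence driven by ROR response element; % is set by controls: 0 for no effect and ±100 for the full control effect; nearly all actives have a fitted effect of over 60% in size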
Sequence of Nuclear receptor ROR-gamma (Homo sapiens) (P51449 whole entry, looked up): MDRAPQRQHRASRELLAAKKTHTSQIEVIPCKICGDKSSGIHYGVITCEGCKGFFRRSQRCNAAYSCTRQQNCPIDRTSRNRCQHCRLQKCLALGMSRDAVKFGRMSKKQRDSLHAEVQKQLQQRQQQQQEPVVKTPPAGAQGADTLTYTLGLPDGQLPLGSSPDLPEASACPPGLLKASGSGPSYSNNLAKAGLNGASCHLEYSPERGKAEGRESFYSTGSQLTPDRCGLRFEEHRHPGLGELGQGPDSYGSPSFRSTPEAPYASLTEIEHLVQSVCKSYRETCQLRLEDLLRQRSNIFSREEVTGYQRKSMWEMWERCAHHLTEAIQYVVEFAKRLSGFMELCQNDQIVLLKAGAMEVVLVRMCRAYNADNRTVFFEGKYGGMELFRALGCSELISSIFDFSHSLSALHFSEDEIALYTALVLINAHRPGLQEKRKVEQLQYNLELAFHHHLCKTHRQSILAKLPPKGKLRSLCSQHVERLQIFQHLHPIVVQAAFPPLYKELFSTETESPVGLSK
Procedure, shortened: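 CHO, TET-inducible ROR + RORE-LUC reporter, 1536-well qHTS. Compound pinned, doxycycline added, 16hr 37C/5% CO2. ONE-Glo, 30 min RT, luminescence; signal drop scored as antagonism.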

CC(CN1c2ccccc2Sc2ccccc21)N(C)C (stereo unspecified)
inactive: activation [1] -0.788% | max response [2] -2.77% | Potency [3] | outcome [4] | Potency [5] | outcome [6] | outcome [7] | max response [8] -20.1% | outcome [9] | outcome [10] | outcome [11]

O=C1c2c(O)cccc2Cc2cccc(O)c21
inactive: outcome [12] | activation [1] -0.232% | max response [2] -2.77% | outcome [7] | Potency [13] | max response [8] -0.576% | max response [14] 12%

COc1ccccc1O
inactive: activation [1] 0.592% and -0.634% and 2.1% | max response [2] -1.16% and 0.39% and -4.81% | Potency [15] | outcome [7] | Potency [13] | max response [8] 0.99% and -1.64% and 4.12% | max response [14] -0.65%

Cc1cc(CC(=O)O)n(C)c1C(=O)c1ccc(Cl)cc1
inactive: activation [1] 0.224% | max response [2] -2.08% | Potency [15] | outcome [7] | Potency [13] | max response [8] -9.23%

C[C@]12CC[C@@H]3c4ccc(O)cc4CC[C@H]3[C@@H]1CCC2=O
inactive: activation [1] 0.316% | max response [2] -1.03% | outcome [4] | Potency [5] | outcome [6] | outcome [7] | max response [8] -0.718% | outcome [9] | outcome [10] | max response [14] -6.45% and 30.5%

COC(=O)C1=C(C)NC(C)=C(C(=O)OC)C1c1ccccc1[N+](=O)[O-]
inactive: outcome [12] | activation [1] 3.95% | max response [2] -2.24% | Potency [3] | outcome [4] | max response [8] -20.5% | outcome [9] | outcome [10] | outcome [11] | max response [14] 13.4% and 13.1%

Oc1cccc(O)c1
inactive: activation [1] 2.18% | max response [2] -10.6% | outcome [7] | max response [8] 0.509%

COc1ccc(Cl)cc1C(=O)NCCc1ccc(S(=O)(=O)NC(=O)NC2CCCCC2)cc1
inactive: activation [1] 1.06% | max response [2] 0.201% | Potency [3] | outcome [4] | outcome [6] | outcome [7] | max response [8] -18.1% | outcome [9] | outcome [10] | outcome [11]

CCCCOC(=O)c1ccc(O)cc1
inactive: activation [1] 6.66% and 14.1% | max response [2] -8.78% and 4.43% | Potency [15] | Potency [13] | max response [8] 4.31% and -13.4% | max response [14] 0.124%
